According to PubChem BioAssay (NCI):
The panel holds about 83,000 compounds, 20% with a hit somewhere; the sample as a whole holds those more often.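 In brief: 96-well plates, 48 h treatment, single concentration, percent growth endpoint.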 Active and inactive are the calls of the source.

Tested on: SK-MEL-2 melanoma
Assay: NCI-60 one-dose screen, 48 h (100 = growth as untreated, 0 = no growth, -100 = all killed)
Settings: 10 µM unless noted
Procedure: Growth inhibition of the SK-MEL-2 human tumor cell line is measured as a screen for anti-cancer activity. Cells are grown in 96 well plates and exposed to the test compound for 48 hours. Compounds are tested at a single concentration, which is 10^-5 M for most compounds. The reported endpoint is percent growth (GI% or GIPRCNT), where numbers from 0 - 100% represent growth inhibition, and numbers from -100% - 0 represent cell death. For example, a value of 40 represents 60% growth inhibition. A value of 0 means no net growth occurred over the course of the experiment. A value of -40 indicates 40% of cells at the beginning of the experiment died by the end of the experiment. A value of -100 means all cells are dead at the end of the experiment.
NCI-60 Human Tumor Cell Lines Screen was performed using the standard one-dose NCI protocol, which is described in more detail at https://dtp.cancer.gov/discovery_development/nci-60/default.htm.
Compounds with GIPRCNT values below 10 were considered active. Activity score was based on GIPRCNT using the following formula: […]
Score is 0 for GIPRCNT values of 100 or above, 50 for GIPRCNT values of 0, and 100 for GIPRCNT values of -100.

SMILES	growth
C#Cc1cccc(NC(=O)Nc2ccccc2NC(=O)CCl)c1	-56% [8.25 µM] (active)
CC(=O)OC[C@H]1OC(Sc2sc(C(=O)c3ccc(Cl)cc3)c(N)c2-c2nc3ccccc3s2)[C@H](OC(C)=O)[C@@H](OC(C)=O)[C@@H]1OC(C)=O (stereo not given in full)	104% (inactive)
COc1cc(C(=O)/C=C/c2sc(Cl)nc2Cl)cc(OC)c1OC	82.7% (inactive)
CCCCCCCNC(=O)CCCNc1ncnc2c1ncn2-c1cccc(C(C)O)c1 (stereo not given)	105% (inactive)
O=C(CCOCCNC(=O)COc1ccc2c(c1)OCC(c1ccc(F)cc1)C2=O)NCCCC(O)(P(=O)(O)O)P(=O)(O)O (stereo not given)	104% (inactive)
CCOc1cccc(NC2=C(Br)C(=O)C(C)=C(C)C2=O)c1	95.5% (inactive)
COc1ccc2nc(NC(=O)c3cccnc3Nc3ccc(S(N)(=O)=O)cc3)sc2c1	103% (inactive)
COc1ccccc1/C=C1\Oc2cc(OCCN3CCC(Cc4ccccc4)CC3)ccc2C1=O	116% (inactive)
O=C(Nc1ccc(Cl)cc1F)c1ccccc1O	2.56% (active)
CC(C)OC(=O)Nc1ccc(-c2nc(-c3cccc(OCCN4CCOCC4)c3)c(-c3ccnc(Br)c3)[nH]2)cc1	32.5% (inactive)
CC(=O)O.CN1[CH-]N(Cc2ccc(C#N)cc2)c2ccccc21.[Ag+]	89.8% (inactive)
COc1ccc(OC)c(/C=C/c2nnc(Nc3ccccc3)o2)c1	95% (inactive)
O=C(Cc1ccc(F)c(Cl)c1)Nc1cc(C2(C(F)(F)F)CC2)nn1Cc1ccccc1	18.9% (inactive)
CN(C)CC#Cc1ccc2ncc(C#N)c(Nc3ccc(F)c(Cl)c3)c2c1	38.3% (inactive)
Cc1ccc(-c2nc(N3CCN(C(=O)c4ccc(OC(F)(F)F)cc4)CC3)c3ccccc3n2)cc1	102% (inactive)
CCCCOc1nc2c(C)cccc2cc1-c1cc(-c2ccc(Cl)cc2)nc(-c2ccc(Cl)cc2)c1	102% (inactive)
Cc1ccc(C(CC(=O)O)c2c(C)[nH][nH]c2=O)cc1 (stereo not given)	113% (inactive)
O=c1c2cc(C(F)(F)F)ccc2sc2c(NCCCNCCO)nc3ccccc3c12	84.7% (inactive)
CN1CCN(c2ccc(-c3cc4c(Nc5ccc(F)c(Cl)c5)ncnn4c3)cn2)CC1	109% (inactive)
Cc1ccc(C(C)C)cc1C(=O)C[n+]1ccccc1	107% (inactive)

SMILES	growth
CN(C)CCCNc1nc2ccccc2c2c(=O)c3cc(F)ccc3sc12	87.3% (inactive)
Cc1ccc(C(=O)NN2C(=O)CSC2c2ccc(Cl)cc2)cn1 (stereo not given)	102% (inactive)
COc1cc(C(=O)N/N=C/c2cc3cc(OCc4ccccc4)ccc3nc2OC)cc(OC)c1OC	85.4% (inactive)
O=c1c2cc(F)ccc2sc2c(N3CCCCC3)nc3ccccc3c12	115% (inactive)
COc1ccc(/C=N/Nc2cc(=O)[nH]c3ccc(C)cc23)cc1	81.7% (inactive)
COc1ccc(OC)c(/C=C/C(=O)N/N=C/c2ccc(Cl)cc2)c1	22.3% (inactive)
CCOC(=O)c1cn2ncnc(Oc3ccc(NC(=O)NCCN(CC)CC)c(Cl)c3)c2c1C	112% (inactive)
Cc1cccc2c3c(sc12)C(c1ccc(Cl)cc1)C(C#N)=C(N)O3 (stereo not given)	45.7% (inactive)
O=C(/C=C/c1sc(Cl)nc1Cl)c1ccccc1	104% (inactive)
CCc1cccc2c3c(sc12)C(c1ccc(F)cc1)C(C#N)=C(N)O3 (stereo not given)	57% (inactive)
Brc1ccc2[nH]cc(-c3nc(-c4c[nH]c5ccncc45)cs3)c2c1	-46.8% (active)
O=C(Cc1ccc(F)c(Cl)c1)Nc1cc(C2(C(F)(F)F)CC2)nn1CC1CCCCC1	-48.8% (active)
CCN(CC)Cc1cc(Nc2c3ccc(Cl)cc3nc3ccc(OC)cc23)ccc1O	101% (inactive)
CCOC(=O)Cn1c(=O)c2c(c3ccccc3n2C)n2nnc(-c3ccccc3)c12	98.3% (inactive)
COc1ccc2nc(NCCCNCCO)c3sc4ccc(F)cc4c(=O)c3c2c1	89% (inactive)
O=c1c2cccc(Cl)c2sc2c(NCCCNCCO)nc3ccccc3c12	104% (inactive)
OC(COc1ccccc1)CN1CCN(c2ccc(Cl)cc2)CC1 (stereo not given)	104% (inactive)
O=C(/C=C/c1sc(Cl)nc1Cl)c1ccc(Br)cc1	96.4% (inactive)
NC[C@@H]1O[C@H](O[C@@H]2[C@@H](CO)OC(O[C@@H]3[C@@H](O)[C@H](N)C[C@H](N)[C@H]3OC3O[C@H](CN)[C@@H](O)[C@H](O)[C@H]3N)[C@@H]2O)[C@H](N)[C@@H](O)[C@@H]1O (stereo not given in full)	125% (inactive)
COc1cccc(/C=C2\C=C(c3ccccc3)N(Cc3ccccc3)C2=O)c1	72.6% (inactive)
